This is a sample that favours compounds with a hit; in the whole collection about 4.6% have one here.
D1 agonist = Allosteric Agonists of the Human D1 Dopamine Receptor: qHTS; D(1A) dopamine receptor (Homo sapiens), P21728; HEK293 T-REx D1 cells, calcium flux, agonist mode; 1% of 360,000 active; activation, % at 2 µM; AID 504660, 2011; also: 0% is about no effect
Target sequence (P21728 whole entry, looked up): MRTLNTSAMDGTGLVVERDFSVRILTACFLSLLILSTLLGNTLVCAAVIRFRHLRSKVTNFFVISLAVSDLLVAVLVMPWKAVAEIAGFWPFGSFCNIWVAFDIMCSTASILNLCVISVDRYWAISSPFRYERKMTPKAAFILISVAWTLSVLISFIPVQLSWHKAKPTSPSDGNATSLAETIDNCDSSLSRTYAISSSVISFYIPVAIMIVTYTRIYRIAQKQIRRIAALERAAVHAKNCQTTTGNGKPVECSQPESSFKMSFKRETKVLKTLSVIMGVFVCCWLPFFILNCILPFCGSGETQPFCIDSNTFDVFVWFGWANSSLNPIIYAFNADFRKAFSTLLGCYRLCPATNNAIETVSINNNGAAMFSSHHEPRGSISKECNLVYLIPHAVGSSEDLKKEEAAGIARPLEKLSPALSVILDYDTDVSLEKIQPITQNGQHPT
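Agonism was scored from calcium flux recorded over 180 s (1 read/s) after pintool compound addition, following a 10-cycle baseline. Cells were inducible force-coupled HEK293 TREx D1, plated overnight at 30 C and loaded with no-wash calcium dye.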
D1 PAM = Potentiators of Human D1 Dopamine Receptor: qHTS; HEK293 TREx D1 cells, calcium flux, dopamine EC20 potentiation; potentiation, % at 10 µM; 0.036% of 360,000 active; in the data active = potentiation above about 30%; also: 0% is about no effect
D1 antag = Antagonist of Human D 1 Dopamine Receptor: qHTS; D(1A) dopamine receptor (Homo sapiens), P21728; HEK293 TREx D1 cells, calcium flux, dopamine EC80; stronger effect = lower value; activity change, negative = inhibition, % at 10 µM; 3.2% of 360,000 active; AID 504652, 2011; in the data active = activity change below about -30%; also: % is scaled to controls: 0 for no effect and ±100 for the full control effect
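After overnight tetracycline induction at 30 C, force-coupled D1 HEK293 cells took up a no-wash calcium dye at room temperature. Compounds were added and monitored 180 s, and the response to EC80 dopamine was then recorded.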
TRHR enhancer-1 = qHTS for Small Molecule Agonists and Allosteric Enhancers of Human TRH Receptor: Primary Screen for Enhancers. Thyrotropin-releasing hormone receptor (Homo sapiens), P34981. TRHR cells, fluo-8 calcium fluorescence, EC20 TRH enhancement. enhancement, % at 2 µM. 0.66% of 360,000 active. AID 493056, 2011; in the data active = enhancement above about 30%; also: 0% is about no effect
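TRHR-expressing cells loaded with fluo-8 calcium dye were read kinetically (ex 480/em 530) during compound addition, then stimulated with an EC20 of TRH (10 nM final). Enhancement of the Gq-mediated intracellular calcium response was scored.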
TRHR agonist-1 = qHTS for Small Molecule Agonists and Allosteric Enhancers of Human TRH Receptor: Primary Screen for Agonists; Thyrotropin-releasing hormone receptor (Homo sapiens), P34981; TRHR cells, calcium flux fluo-8, FDSS agonist mode; activation, % at 2 µM; 0.18% of 360,000 active; also: 0% is about no effect
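Agonist-mode FDSS calcium read (Ex 480/Em 530, 1 s cycles) in 1536-well TRHR cells with fluo-8 dye, after 10-cycle baseline and 23 nL compound addition; TRH at EC20 (10 nM final) added afterwards for the enhancer phase.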
TRHR enhancer-2 = qHTS for Small Molecule Agonists and Allosteric Enhancers of Human TRH Receptor: Confirmation Screen for Enhancers. 970 tested, under 10 active. activity change, negative = inhibition, % at 46.1 µM. TRH receptor cell assay, enhancer confirmation qHTS. shares compounds with TRHR enhancer-1; active = well fitted curve in the direction sought with a large enough effect; inconclusive = small, poorly fitted or top-dose-only effect, or another doubt; inactive = no such curve, though single readings can be large; an effect the other way counts as inactive or inconclusive;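 also: compound effect scored on response to added TRH at EC20 of 10 nM; 0% is about no effect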
TRHR agonist-2 = qHTS for Small Molecule Agonists and Allosteric Enhancers of Human TRH Receptor: Confirmation Screen for Agonists; shares compounds with TRHR enhancer-1; TRHR-expressing cells, agonist activation read-out; Potency, µM (doses to about 46.1 µM), for inactives: top-dose activation, actives largely listed as activators; 8% of 970 active; active = well fitted curve in the direction sought with a large enough effect; inconclusive = small, poorly fitted or top-dose-only effect, or another doubt; inactive = no such curve, though single readings can be large; an effect the other way counts as inactive or inconclusive; also: potency is read from the fitted curve at half-maximal effect; 0% is about no effect; nearly all actives have a fitted effect of over 75% in size
Active calls of the source: *; ? = inconclusive; nt = no result given. Rule as the data show it, unless noted: active = activation above about 30%; inactive = the rest.

SMILES	D1 agonist	D1 PAM	D1 antag	TRHR enhancer-1	TRHR agonist-1	others
CCc1noc(C)c1C(=O)Oc1ccc(N(C)S(=O)(=O)c2ccc(C)cc2)cc1	18	0	-7	14	2
CCCCOc1ccc(C(=O)NCC(=O)N2CC(C)CC(C)C2)cc1 (stereo unspecified)	4	nt	-3	-3	40*	TRHR enhancer-2=-7;TRHR agonist-2=5%
CCn1cc(/C=C2\SC(=O)N(CC(=O)Nc3ccc4c(c3)OCO4)C2=O)c2ccccc21	2	-5	-26	6	1
O=C1CC(Nc2ccc(N3CCOCC3)cc2)C(=O)N1c1cccc(C(F)(F)F)c1 (stereo unspecified)	10	-8	-9	46*	-1	TRHR enhancer-2=0;TRHR agonist-2=-1%
Cc1ccc2c(c1)C1CN(C)CCC1N2C(=O)c1cccc(S(=O)(=O)N2CC(C)CC(C)C2)c1 (stereo unspecified)	2	-6	10	-7	-2
NC(=O)CNCCC(c1ccccc1)c1ccccc1	13	-3	7	5	-1
O=C(N/N=C/c1c(O)n(Cc2ccccc2)c(=O)c2ccccc12)c1cccnc1	47*	4	10	4	30*	TRHR enhancer-2=-1;TRHR agonist-2=21µM*
CCOC(=O)c1cnc(-n2nc(C)cc2C)[nH]c1=O	1	7	0	0	0
O=C(N/N=C/c1sc2ccccc2c1O)c1ccccc1	60*	-1	10	-6	38*	TRHR enhancer-2=1;TRHR agonist-2=21µM*
CN(C)CCNc1ccc(Cl)cc1[N+](=O)[O-]	6	2	-15	0	0
CC(=O)Nc1nc2n(n1)C(c1ccccc1)C=C(c1ccccc1)N2 (stereo unspecified)	9	-13	-8	2	39*	TRHR enhancer-2=-2;TRHR agonist-2=?
Oc1c(Cl)cc(Cl)cc1/C=C/c1ccc2cccc(O)c2n1	114*	-1	-14	-10	42*	TRHR enhancer-2=?;TRHR agonist-2=?
CCC(C)(C)NC(=O)C(c1cccn1C)N(C(=O)Cn1nnc2ccccc21)c1ccc(F)cc1 (stereo unspecified)	6	1	2	-17	29	TRHR enhancer-2=-4;TRHR agonist-2=?
Cc1ccc(-c2noc(CCCC(=O)N3CCOCC3)n2)cc1	1	1	3	-4	1
Cc1cc(C)cc(NCc2cc(=O)oc3cc(-c4ccccc4)c(O)cc23)c1	1	-2	-4	3	1
Cc1cn2c(N)c(C=C3C=C(Cl)C(=O)C(Cl)=C3)c(=O)nc2s1	51*	3	6	-3	27	TRHR enhancer-2=0;TRHR agonist-2=9.2µM*
Cc1ccc2cc3c(NC(=O)C4CCCO4)nn(CC(C)C)c3nc2c1 (stereo unspecified)	3	-1	nt	47*	0	TRHR enhancer-2=?;TRHR agonist-2=1%
Cc1cc(NC(=O)c2ccc(-c3ccccc3F)o2)no1	6	-4	10	37*	0
CCOC(=O)c1ccccc1NC(=O)CSc1nc(=O)[nH]c2c1CCCC2	0	-1	nt	-1	0
CC(NCCC1(C(C)C)CCOC(C)(C)C1)c1cccs1 (stereo unspecified)	4	2	10	52*	0	TRHR enhancer-2=-4;TRHR agonist-2=3%
COc1ccc(C(=O)N(CN2CCCC2=O)c2nccs2)cc1OC	2	2	6	-1	-1
NS(=O)(=O)c1ccc(NC(=O)CN2CCc3ccccc32)cc1	2	1	-7	56*	0	TRHR enhancer-2=-1;TRHR agonist-2=-1%
S=C(Nc1ccc(Cl)cc1)N1CCN(C2CCCCC2)CC1	7	-2	8	53*	0	TRHR enhancer-2=4;TRHR agonist-2=8%
CCc1nccn1CCC(=O)N1CCc2c([nH]c3ccccc23)C1CC(C)C (stereo unspecified)	2	0	9	5	0
CC(C)(C)c1ccc(C(=O)NNC(=O)c2cccc(-n3cnnn3)c2)cc1	3	0	-6	4	0
SMILES	D1 agonist	D1 PAM	D1 antag	TRHR enhancer-1	TRHR agonist-1	others
CN1C/C(=C/c2cccnc2)C(=O)/C(=C/c2cccnc2)C1	3	3	7	6	1
N#CCCN(CCN1CCCC1)S(=O)(=O)c1ccc(-c2ccc([N+](=O)[O-])cc2)cc1	39*	-6	0	-8	0
O=C(c1sccc1Br)N1CCN(Cc2ccc3c(c2)OCO3)CC1	3	1	-7	-3	0
COc1ccc(Cc2nc3ccc(C(=O)N(C)Cc4cc(C)[nH]n4)cc3o2)cc1OC	1	-2	-3	2	0
COc1cccc(CNC(=O)C2CCC(CNS(=O)(=O)c3cccc4nsnc34)CC2)c1 (stereo unspecified)	5	-7	-41*	2	0
CC(OC(=O)CN1C(=O)C2CC=CCC2C1=O)C(=O)Nc1ccc(F)cc1Cl (stereo unspecified)	8	-5	5	43*	0	TRHR enhancer-2=3;TRHR agonist-2=7%
O=C(Nc1cccc(Cl)c1N1CCOCC1)c1ccc([N+](=O)[O-])o1	-1	-5	5	48*	0	TRHR enhancer-2=8;TRHR agonist-2=4%
Cc1cc2c(=O)[nH]c(Cc3ccccc3)nc2s1	0	-6	-41*	-1	0
O=C(O)c1ccccc1Sc1ncnc2sc3c(c12)CCC3	2	-2	18	43*	0	TRHR enhancer-2=-4;TRHR agonist-2=0%
CCOC(=O)c1sc(=S)n(C)c1N	2	-7	-33*	1	0
COc1ccc(C(=O)N2CCN(Cc3ccccc3C(F)(F)F)CC2)cc1	7	0	-4	-8	32*	TRHR enhancer-2=-3;TRHR agonist-2=1%
Cc1ccccc1NC(=O)c1cccc(S(=O)(=O)Nc2cccc(C(=O)O)c2)c1	-3	2	-31*	-4	0
COc1ccc(CN2CCC(C(=O)Nc3ccc(Oc4ccccc4)nc3)CC2)cc1F	31*	-9	-24	72*	2	TRHR enhancer-2=-2;TRHR agonist-2=?
COC(=O)C1(C(=O)OC)NOC2C(=O)N(N(C)c3ncc(C(F)(F)F)cc3Cl)C(=O)C21 (stereo unspecified)	1	-2	4	-1	1
O=C(NCc1nnc(-c2cc3ccccc3[nH]2)s1)c1ccccc1	3	-5	4	-3	1
Cc1ccc(C)c(S(=O)(=O)c2nnn3c2nc(NC2CCCC2)c2sccc23)c1	2	-5	-24	-8	0
COc1ccc(N(C(=O)c2snc(C(N)=O)c2N)C(C(=O)NCc2ccccc2)c2ccc(F)cc2)c(OC)c1 (stereo unspecified)	2	-4	15	5	0
CCOC(=O)Cc1csc(N/N=C/c2cccc([N+](=O)[O-])c2)n1	0	-6	-5	13	-1
COc1ccc(-n2c(Cc3ccccc3)nnc2SCc2nc(-c3ccccc3C)no2)cc1	24	-1	-4	1	3
CCOC(=O)c1c(S(=O)(=O)NCc2ccc(C)o2)c(C)n(C)c1C	2	-8	3	2	0
